Hits are enriched below; roughly 4.7% of the tested compounds scored in any of these assays.
PTK2B oligo ant: antagonists of Pyk2 self-association, primary screen, Q293 cells, FERM NanoBiT luminescence, HTS; Protein-tyrosine kinase 2-beta (Homo sapiens), Q14289; hits give low values; z-score (the deposit names both 25 µM and 10 µM); hit rate 0.83% among 99,000;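 active = Z-score of -3 or lower, scaled per plate to the spread of control and sample wells; inactive = z-score above -3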;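 note: negative z-score means lost luminescence so less FERM oligomerization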
hDAT+cocaine: changed hDAT dopamine uptake under cocaine IC80, either direction, primary screen, cocaine antagonist project, cell-based, LLC-PK1 hDAT, [14C]-dopamine uptake, MLSMR. B-score at 10 µM. Sodium-dependent dopamine transporter (Homo sapiens), Q01959. LLC-PK1 hDAT cells, [14C]-dopamine uptake with cocaine IC80; actives deviate in either direction. hit rate 1.3% among 110,000;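 active = Z score or B-score, a plate-position-corrected score, falls beyond the plate's 99.7% confidence bounds, in either direction; inactive = both scores lie inside the 99.7% bounds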;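 note: scored against the spread of the other compound wells on the same plate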
PLK1 PBD inh: Plk1 polo box domain binding inhibitors, primary screen, biochemical, fluorescence polarization; Serine/threonine-protein kinase PLK1 (Homo sapiens), P53350; Plk1 PBD phosphopeptide binding; inhibition, %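 (tested at about 20 µM)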; hit rate 0.13% among 97,000; in the data active = inhibition above about 34%, passing the limit was not always enough
Target sequence (P53350 whole entry, looked up, the tested form may be a part): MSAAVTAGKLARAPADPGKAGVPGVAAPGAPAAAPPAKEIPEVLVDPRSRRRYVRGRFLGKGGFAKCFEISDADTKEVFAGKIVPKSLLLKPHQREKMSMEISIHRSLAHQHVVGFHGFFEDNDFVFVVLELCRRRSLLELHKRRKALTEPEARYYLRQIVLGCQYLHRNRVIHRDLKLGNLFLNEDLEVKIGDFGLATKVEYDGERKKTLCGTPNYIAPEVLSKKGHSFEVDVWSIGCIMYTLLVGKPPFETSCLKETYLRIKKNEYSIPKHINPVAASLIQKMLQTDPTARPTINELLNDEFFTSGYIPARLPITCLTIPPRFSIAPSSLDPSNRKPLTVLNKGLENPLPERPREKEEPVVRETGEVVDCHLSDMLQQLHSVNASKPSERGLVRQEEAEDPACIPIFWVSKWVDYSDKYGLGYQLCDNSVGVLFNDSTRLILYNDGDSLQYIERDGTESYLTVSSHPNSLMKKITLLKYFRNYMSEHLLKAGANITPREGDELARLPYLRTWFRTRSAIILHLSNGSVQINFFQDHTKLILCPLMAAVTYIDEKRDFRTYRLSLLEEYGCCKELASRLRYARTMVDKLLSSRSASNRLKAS
Cav32 inh: Cav3.2 calcium influx blockers – cell-based, Fluo-4 calcium fluorescence, FDSS, MLSMR library, primary screen. Voltage-dependent T-type calcium channel subunit alpha-1H (Homo sapiens), O95180. Cav3.2-expressing cells; hits give low values. B-score at 10 µM. hit rate 4% among 100,000;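 active = single-dose well whose peak fluorescence ratio is a statistical outlier from its plate by either plate-standardised score or position-corrected B-score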
PLK1 kinase inh: human PLK1 kinase inhibitors, primary screen, biochemical, TR-FRET; Serine/threonine-protein kinase PLK1 (Homo sapiens), P53350; recombinant PLK1 kinase, TR-FRET peptide phosphorylation; inhibition, % at 10 µM; hit rate 0.53% among 97,000; AID 619, 2007;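 active = inhibition of 50% or more in the single-concentration screen; inactive = inhibition below 50%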;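 note: 0% = DMSO max control and 100% = H-89 dihydrochloride min control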
SDO1 yeast rescue: growth rescue of sdo1-depleted yeast, primary screen, S. cerevisiae, bone marrow failure model | S. cerevisiae sdo1-depleted JHY4D growth rescue, OD600 30 h; hits give high values; pdr5 snq2 efflux-pump mutant strain | z-score at 10 µM | hit rate 0.21% among 140,000;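 active = z-score above 3 at both the 24 hr and the 30 hr optical density reads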;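 note: z-score against mean and SD of all compound wells on the same plate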
* hit, by the source's call; x = no result shown; [ ] = dose if it differs, or a comment.

SMILES	PTK2B oligo ant	hDAT+cocaine	PLK1 PBD inh	Cav32 inh	PLK1 kinase inh	SDO1 yeast rescue
COc1ccc(CNc2nc3ccccc3n2Cc2ccccc2)cc1OC	1.45	2.05	-9.0	-5.42*	-3.1	-0.59
CCOC(=O)N1CCC(Nc2c(-c3ccc(C)c(C)c3)c(=O)c2=O)CC1	0.66	-1.26	1.0	0.899	-14.0	0.53
CCCCN(CCCC)S(=O)(=O)c1ccc(C(=O)Nc2nnc(COC)o2)cc1	-1.85	-0.0369	-1.1	-0.707	-12.6	-1
COc1ccc(OC)c(C(c2nnnn2C2CCCC2)N2CCN(c3ccccc3)CC2)c1 (stereo not given)	-3.53*	0.587	x	x	x	-1.17
CCNC(=S)Nc1ccc(Cl)c(C(F)(F)F)c1	x	x	x	x	x	0.08
CCOC(=O)N1CCC(N2C(=O)c3cc(C(=O)NC4CCCCC4)ccc3C2O)CC1 (stereo not given)	x	0.738	1.6	0.375	60.8*	0.57
Cc1ccc(-c2nnc(SCC(=O)Nc3cccc(C(=O)N4CCOCC4)c3)n2C)cc1	x	x	x	x	x	0.63
O=C(O)Cc1coc(-c2ccc(F)cc2)n1	0.17	-8.54*	-15.8	0.713	-8.6	1.57
CCN(CC)C(=O)C[n+]1cccc(C(N)=O)c1	x	x	x	x	x	0.03
CC(C)c1ccc(/C=N/NC(=O)C(=O)NCCCN2CCOCC2)cc1	x	x	x	x	x	0.36
Clc1ccc(-c2nnc(-c3ccco3)o2)cc1	-0.11	-0.00464	-19.9	-4.52*	-15.8	0.19
O=c1oc2cc(OCc3ccc(F)cc3F)ccc2cc1-c1ccc2ccccc2n1	x	x	x	x	x	-0.43
CN1CCN(CCC(=O)Nc2cccc(F)c2)CC1	1.57	-0.465	18.2	-5.04*	-3.5	0.8
Cc1ccc(CSCCNC(=O)c2ccc(Cl)c(S(=O)(=O)N3CCOCC3)c2)cc1	0.01	-0.0302	8.7	-7.42*	-9.5	-0.97
CCOC(=O)N1CCN(C(=O)c2oc3ccc(S(=O)(=O)N4CCCCCC4)cc3c2C)CC1	-0.16	-8.1*	-17.0	1.95	-11.2	-0.34
Cc1ccc(S(=O)(=O)N(C)CC(=O)OCC(=O)c2c(N)n(C)c(=O)n(C)c2=O)cc1	x	x	x	x	x	1.28
CCOc1ccc(C(=O)N/N=C(/C)C2C(=O)c3ccccc3C2=O)cc1	x	x	x	x	x	-0.45
COc1cc2oc(-c3ccc(O)cc3)cc(=O)c2c(O)c1OC	x	-0.0254	x	-0.0104	x	x
CCOC(=O)C1CCN(C(=O)c2cc3c(-c4ccc(OC)c(OC)c4)nn(C)c3s2)CC1	x	0.00941	7.9	1.05	-12.4	-0.42
CC1CCCN(CCCCOc2cccc(Br)c2)C1 (stereo not given)	x	x	x	x	x	-0.76
Cn1cc(CC(=O)N2CCN(c3ccc(Cl)cc3)CC2)c2ccccc21	0.19	0.573	-1.8	-4.5*	-15.6	-0.68
Cc1ccc(C)c(NC(=O)C(Sc2nnc(-c3cccs3)o2)c2ccccc2)c1 (stereo not given)	x	x	x	x	x	0.27
COCC(C)OC(=O)C(C#N)c1nc2ccccc2nc1N1CCN(Cc2ccccc2)CC1 (stereo not given)	-1.32	1.1	-15.8	-6.12*	-8.0	-1.15
O=C(CCN1CCCC1)Nc1cccc(Br)c1	0.53	-0.815	5.2	1.54	-12.0	1.84
CCOC(=O)N1CCC(Nc2c(N3CCN(c4cc(Cl)ccc4C)CC3)c(=O)c2=O)CC1	x	0.996	-5.5	-4.14*	-5.9	0.33
Cc1ccc(OC(=O)c2cccc(C(=O)Oc3ccc(C)cn3)n2)nc1	x	-8.02*	9.9	0.825	-7.9	1
Cc1ccc(Nc2ccc(S(=O)(=O)N3CCOCC3)cc2[N+](=O)[O-])cc1C	x	x	x	x	x	-0.58
Cc1nn(-c2nnc(NC3CCCCC3)nn2)c(C)c1Br	x	x	x	x	x	-0.71

From PubChem BioAssay
